This note sets out measurements from PubChem BioAssay (Tox21).

Molecules are shown by their SMILES. Records with an inconclusive call do not appear. Entries that show only a call come without a potency. Activity calls are given as the source filed them. The call rests on the fitted dose curve; in most records, active means well fitted activation curve with a large enough effect in the repeat runs; inconclusive means weak or mixed curves; inactive means no such curve, though single readings can be large or run the other way. Starred links: 1 amine or outer side, 2 acyl side, 3 side chain; linkers in the order of their positions; H or OH if unused. Positions of bridges follow the written chain, without caps; N, C: chain ends. Non-standard residues stand in square brackets, D forms with d. Residues, ends and D or L forms follow the SMILES beside them. *: point of attachment. X5 = NC1=N[C@@H]([C@H](N[*:1])C(=O)[*:2])C[C@H](O)N1; ΔAla(Z-3-ureido) = NC(=O)N/C=C(\N)C(=O)O; β3hOrn = NCCC[C@H](N)CC(=O)*; Dap = NC[C@H](N)C(=O)O
Potency means the concentration at half of the fitted maximal effect.

In the assay the target is Aryl hydrocarbon receptor (Homo sapiens) (UniProt P35869). The experiment in a line: qHTS assay to identify small molecule that activate the aryl hydrocarbon receptor (AhR) signaling pathway (AID 743085). Further: nearly all actives have a fitted effect of over 15% in size.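 On activation: HG2L7.5c1 human HepG2 liver cells with stably integrated DRE-driven firefly reporter.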 As to conditions: HepG2 AhR-luc (HG2L7.5c1), luciferase, 24 h; series mostly up to 70.3 µM. From the text: U.S. Tox21 Program National Center for Advancing Translational Sciences [NCATS] NIH Chemical Genomics Center [NCGC] U.S. Environmental Protection Agency [EPA] National Institutes of Environmental Health Sciences [NIEHS] National Toxicology Program [NTP] U.S. Food and Drug Administration [FDA] Tox21 Assay overview: The Aryl hydrocarbon Receptor (AhR), a member of the family of basic helix-loop-helix transcription factors, is crucial to adaptive responses to environmental changes. AhR mediates cellular responses to environmental pollutants such as aromatic hydrocarbons through induction of phase I and II enzymes but also interacts with other nuclear receptor signaling pathways. A cell based HepG2-AhR-luc assay (HG2L7.5c1 cell line, developed by Dr. Michael S. Denison, University of California at Davis, was used to assess the activation of AhR. HepG2 (human hepatocellular carcinoma) cells were stably transfected with an Ah receptor-responsive firefly luciferase reporter gene plasmid containing 20 dioxin responsive elements and luciferase reporter gene. Increased luciferase activity can be used to identify the compounds that induce AhR activation.
Sequence of Aryl hydrocarbon receptor (Homo sapiens) (P35869 whole entry, looked up): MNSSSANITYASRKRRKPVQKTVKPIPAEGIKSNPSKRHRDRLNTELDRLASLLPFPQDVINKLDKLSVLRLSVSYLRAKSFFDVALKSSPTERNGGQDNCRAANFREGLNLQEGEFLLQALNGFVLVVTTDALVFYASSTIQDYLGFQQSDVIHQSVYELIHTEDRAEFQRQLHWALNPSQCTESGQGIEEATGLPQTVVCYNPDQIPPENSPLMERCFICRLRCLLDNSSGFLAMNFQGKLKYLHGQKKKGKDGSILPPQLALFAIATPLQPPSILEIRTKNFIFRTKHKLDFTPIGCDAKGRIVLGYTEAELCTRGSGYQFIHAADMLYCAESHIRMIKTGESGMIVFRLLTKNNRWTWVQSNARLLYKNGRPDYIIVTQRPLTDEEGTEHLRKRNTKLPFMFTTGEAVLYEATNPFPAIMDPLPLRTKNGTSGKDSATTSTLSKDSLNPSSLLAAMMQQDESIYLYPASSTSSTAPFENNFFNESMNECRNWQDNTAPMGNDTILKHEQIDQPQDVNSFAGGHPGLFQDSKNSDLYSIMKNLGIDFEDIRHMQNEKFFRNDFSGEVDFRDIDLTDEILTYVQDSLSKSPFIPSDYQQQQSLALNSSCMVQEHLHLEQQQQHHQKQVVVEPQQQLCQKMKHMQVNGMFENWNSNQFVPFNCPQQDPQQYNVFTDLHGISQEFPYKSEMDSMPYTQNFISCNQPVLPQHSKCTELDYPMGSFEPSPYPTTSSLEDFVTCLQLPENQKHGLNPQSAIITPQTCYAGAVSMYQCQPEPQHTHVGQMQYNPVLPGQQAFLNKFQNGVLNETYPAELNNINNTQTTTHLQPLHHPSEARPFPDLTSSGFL
Tox21 Assay Protocol Summary: 4000 cells in 5 uL/well were dispensed into white wall/solid bottom 1536-well plates using a Multidrop Combi (Thermo Fisher Scientific Inc., Waltham, MA) dispenser. After the assay plates were incubated at 37C for 5 h, 23 nL of compound or DMSO vehicle was transferred to the assay plates by a pintool station (Kalypsys, San Diego, CA). The plates were incubated at 37C for 24 hr. After 1 ul/well of CellTiter-Fluor reagent (Promega, Madison, WI) was added into the assay plates using a Flying Reagent Dispenser (FRD) (Aurora Discovery, CA), the assay plates were incubated at 37C for 30 min. The fluorescence intensity in the plates was measured using a ViewLux plate reader (PerkinElmer, Shelton, CT), followed by the addition of 4 uL of ONE-Glo Luciferase Assay reagent (Promega) using an FRD (Aurora Discovery). After the assay plates were incubated at room temperature for 30 min, luminescence intensity was measured using a ViewLux plate reader (Perkin Elmer).
In general terms: qHTS replaces the single test concentration by a dilution series.
On to `O=C(Nc1ccc(/C=C/c2ccc(NC(=O)c3cc(S(=O)(=O)O)c4cccnc4c3O)cc2S(=O)(=O)O)c(S(=O)(=O)O)c1)c1cc(S(=O)(=O)O)c2cccnc2c1O`, for which the Potency result was “inactive”.
The result for `Cc1cc2nc3c(=O)[nH]c(=O)nc-3n(C[C@H](O)[C@H](O)[C@H](O)COP(=O)(O)OP(=O)(O)OC[C@H]3O[C@@H](n4cnc5c(N)ncnc54)[C@H](O)[C@@H]3O)c2cc1C` reads “inactive”; that for `CC(O)[C@@H]1NC(=O)[C@H](CCCCN)NC(=O)[C@@H](Cc2c[nH]c3ccccc23)NC(=O)[C@H](Cc2ccccc2)NC(=O)[C@@H](NC(=O)[C@H](N)Cc2ccccc2)CSSC[C@@H](C(=O)N[C@H](CO)[C@@H](C)O)NC1=O` (stereo not given in full), “inactive”; that for `C=C[C@]1(C)C[C@@H](OC(=O)CO)[C@]2(C)[C@H](C)CC[C@]3(CCC(=O)[C@H]32)[C@@H](C)[C@@H]1O`, “inactive”.
The entry for `COC1=C(C(=O)O)N2C(=O)[C@@H](NC(=O)[C@H](N)C3=CCC=CC3)[C@H]2SC1` is “inactive”; for `CN(C)CCCN1c2ccccc2C(C)(C)c2ccccc21` it is “inactive”.
The result for `C/C1=C2N=C(/C=C3N=C(/C(C)=C4\[N-][C@@](C)([C@@H]5N=C1[C@](C)(CCC(=O)NCC(C)OP(=O)(O)O[C@H]1[C@@H](O)[C@@H](n6cnc7cc(C)c(C)cc76)O[C@@H]1CO)[C@H]5CC(N)=O)[C@@](C)(CC(N)=O)[C@@H]4CCC(N)=O)[C@@](C)(CC(N)=O)[C@@H]\3CCC(N)=O)C(C)(C)[C@@H]/2CCC(N)=O.CC(=O)O.[Co]` (stereo not given in full) reads “inactive”.
Take `NS(=O)(=O)c1cc2c(cc1Cl)NC(Cc1ccccc1)NS2(=O)=O` (stereo not given): the Potency entry was “inactive”.
The entry for `CC(CC(c1ccccc1)c1ccccc1)NC(C)(C)C` (stereo not given) is “inactive”; for `C/C1=C2N=C(/C=C3N=C(/C(C)=C4\[N-]C(C(CC(N)=O)C4(C)CCC(=O)NCC(C)OP(=O)([O-])OC4C(CO)OC(n5cnc6cc(C)c(C)cc65)C4O)C4(C)N=C1C(CCC(N)=O)C4(C)CC(N)=O)C(CCC(N)=O)C\3(C)C)C(CCC(N)=O)C/2(C)CC(N)=O.[CH3-].[Co+3]` (stereo not given) it is “inactive”.
`N[C@H](CC(=O)O)C(=O)O`: the Potency result was “inactive”.
The result for `CCCCCCCCCCCCCC[n+]1ccc(C)cc1` reads “inactive”.
The result for `COc1ccc(CCNCC(O)COc2cccc(C)c2)cc1OC` (stereo not given) reads “inactive”.
Turning to `NNc1nnc(Cc2ccncc2)c2ccccc12`, the Potency is 11.9 µM (active).
Take `COc1ccc(-c2noc(CC(=O)O)c2-c2ccc(OC)cc2)cc1`: the Potency result is “inactive”.
On to `CCOc1ccc(N=C(C)Nc2ccc(OCC)cc2)cc1`, for which the Potency result is “inactive”.
The entry for `CC(=O)N=c1sc(S(N)(=O)=O)nn1C` is “inactive”; for `CCCCCCCCCCCCCCCC(=O)OC[C@@H](COP(=O)([O-])OCC[N+](C)(C)C)OC(=O)CCCCCCCCCCCCCCC` it is “inactive”.
The result for `C[C@H](CSC(=O)c1ccccc1)C(=O)N1C[C@@H](Sc2ccccc2)C[C@H]1C(=O)O` reads “inactive”; that for `CCCCCCCCCCCCCCCC(=O)O[C@@H]1CC(C)=C(/C=C/C(C)=C/C=C/C(C)=C/C=C/C=C(C)/C=C/C=C(C)/C=C/C2=C(C)C[C@@H](OC(=O)CCCCCCCCCCCCCCC)CC2(C)C)C(C)(C)C1`, “inactive”; that for `O=C(O)c1nc(=O)[nH]c(=O)[nH]1`, “inactive”.
The entry for `CN1CCCC(CN2c3ccccc3Sc3ccccc32)C1` (stereo not given) is “inactive”; for `CN(C(=O)CO)c1c(I)c(C(=O)NCC(O)CO)c(I)c(C(=O)NCC(O)CO)c1I` (stereo not given) it is “inactive”.
With `CN1CC(O)c2cc(N=NC(N)=O)c(O)cc21` (stereo not given), the Potency entry was “inactive”.
The entry for `NCCC(=O)[N-][C@@H](Cc1cnc[nH]1)C(=O)O.[Zn]` is “inactive”; for `CC(C)CN(C[C@@H](O)[C@H](Cc1ccccc1)NC(=O)O[C@@H]1CCOC1)S(=O)(=O)c1ccc(N)cc1` it is “inactive”; for `CCOC(=O)[C@H](CS)NCCN[C@@H](CS)C(=O)OCC` it is “inactive”.
Consider `CC(=O)[C@@]1(O)CC[C@H]2[C@@H]3C=C(Cl)C4=CC(=O)[C@@H]5C[C@@H]5[C@]4(C)[C@H]3CC[C@@]21C`, for which the Potency entry was “inactive”.
The entry for `CO[C@H]1C[C@@H]2CC[C@@H](C)[C@@](O)(O2)C(=O)C(=O)N2CCCC[C@H]2C(=O)O[C@H]([C@H](C)C[C@@H]2CC[C@@H](OCCO)[C@H](OC)C2)CC(=O)[C@H](C)/C=C(\C)[C@@H](O)[C@@H](OC)C(=O)[C@H](C)C[C@H](C)/C=C/C=C/C=C/1C` is “inactive”.
Turning to `Nc1c(Br)cc(Br)cc1CNC1CCC(O)CC1` (stereo not given), the Potency entry is “inactive”.
The entry for `CCCCCCC(=O)O[C@H]1CC[C@H]2[C@@H]3CCc4cc(O)ccc4[C@H]3CC[C@]12C` is “inactive”; for `CCCCC(=O)O[C@H]1CC[C@H]2[C@@H]3CCc4cc(O)ccc4[C@H]3CC[C@]12C` it is “inactive”; for `O=c1[nH]cnc2[nH]cc(CN3CCCCC3)c12` it is “inactive”.
The result for `O=C(Cn1c(=O)sc2ccc(Cl)cc21)N1CCN(CCO)CC1` reads “inactive”.
The entry for `O=C(O)C1CCCN1` (stereo not given) is “inactive”; for `Nc1ncnc2c1ncn2CCOCP(=O)(O)O` it is “inactive”; for `NCCC[C@H](N)CC(=O)N[C@H]1CNC(=O)[C@H]([C@H]2C[C@H](O)NC(N)=N2)NC(=O)/C(=C/NC(N)=O)NC(=O)[C@H](CO)NC(=O)[C@H](CO)NC1=O` (β3hOrn-[Dap]SS[ΔAla(Z-3-ureido)][X5]; lactam 1-C) it is “inactive”.
In the case of `CC(C)N=c1cc2n(-c3ccc(Cl)cc3)c3ccccc3nc-2cc1Nc1ccc(Cl)cc1`, the Potency entry is “inactive”.
As to `CC(CN(C)C)CN1c2ccccc2Sc2ccc(C(F)(F)F)cc21` (stereo not given), the Potency entry was “inactive”.
The result for `O=S(O)CNc1ccc(S(=O)(=O)c2ccc(NCS(=O)O)cc2)cc1` reads “inactive”.
